rCAG RNA binder: binds r(CAG) RNA repeats. r(CAG) RNA repeat, TO-PRO-1 dye displacement fluorescence. inhibition, % at 3 µM. actives 1.3% (n = 370,000). AID 651821;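 active = inhibition above the plate cutoff, the mean of all test compounds on that plate plus 3 SD, cut at about 35% in these data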;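 note: 0% = DMSO alone and 100% = 100 µM mitoxantrone as full dye displacement; higher means more dye released from RNA so lower well fluorescence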
NadD inh: blocks S. aureus nicotinate mononucleotide adenylyltransferase | purified NadD enzyme, colorimetric absorbance read-out | inhibition, % at 20 µM | actives 0.78% (n = 360,000) | AID 602399; in the data active = inhibition above about 26%
FAS TE block: FAS thioesterase (human) inhibition | P49327 | actives 0.67% (n = 360,000) | inhibition, % at 15 µM | recombinant FAS-TE, OMFH fluorogenic substrate, fluorescence endpoint;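 active = compounds whose normalised, plate-corrected inhibition of enzyme fluorescence in the single-dose primary screen is 50% or more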;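 note: 0% = DMSO with enzyme and 100% = substrate without enzyme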
NR3A LBD binder: modulators (binders) of human NR3A ligand-binding domain. Tm shift relative to glycine control, % at 25 µM. NR3A LBD differential scanning fluorimetry, Tm shift; 0% = protein alone, 100% = glycine-bound protein. AID 1259313. actives 2.5% (n = 340,000);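 active = melting temperature shift of at least 10% of the positive control shift, at one fixed dose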
rCAG bind conf: r(CAG) RNA repeat binding, confirmation; shares compounds with rCAG RNA binder; TO-PRO-1 dye displacement fluorescence; inhibition, % at 3 µM; actives 70% (n = 4,300);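 active = inhibition above a per-plate cutoff, the mean inhibition of sample wells plus 3 SD, cut at about 35% in these data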;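 note: loss of TO-PRO-1 fluorescence as compound displaces dye from 1x1 AA loop RNA; 0% = DMSO only wells and 100% = 100 µM mitoxantrone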
dCAG dye counter: DNA CAG dye complex inhibition counter-screen | shares compounds with rCAG RNA binder | d(CAG) DNA oligo TO-PRO-1 dye displacement, fluorescence | inhibition, % at 3 µM | actives 94% (n = 4,300);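 active = inhibition above its plate's cutoff, the mean test-well inhibition plus 3 SD, cut at about 4.8% in these data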;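 note: 0% = DNA dye mix with DMSO and 100% = 100 µM mitoxantrone; hits displace the dye from DNA and so lower well fluorescence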
dCAG dye DR: DNA CAG dye complex inhibition, dose response counter-screen | shares compounds with rCAG RNA binder | DNA CAG/GTC duplex TO-PRO-1 dye displacement fluorescence | IC50, µM | actives 20% (n = 250); in the data active = IC50 below about 10 µM
An asterisk follows results filed as active; i = inactive; x = not tested or not shown. An excerpt weighted towards active compounds, which were near 4.3% of everything screened.

SMILES	rCAG RNA binder	NadD inh	FAS TE block	NR3A LBD binder	rCAG bind conf	dCAG dye counter	others
Cc1ccc(S(=O)(=O)N2CCCC2C(=O)N2CCN(c3ccccc3)CC2)cc1 (configuration not stated)	-1	x	x	x	x	x
CCOc1ccc(C=NNC(=O)c2cc(-c3ccc(Cl)cc3)n[nH]2)cc1	10	x	x	x	x	x
O=C(CCCN1C(=O)/C(=C/c2ccccc2)SC1=S)Nc1ccc(C(=O)O)c(O)c1	83*	1	13	-1	80*	36*
Cc1[nH]n(-c2ccccc2)c(=O)c1C(c1cccc([N+](=O)[O-])c1)c1c(C)[nH]n(-c2ccccc2)c1=O	68*	14	-2	-3	50*	20*
S=C(NCCc1ccccc1)N/N=C/c1ccc(Cl)cc1	1	-12	36	6	x	x
COC(=O)C1CN(Cc2ccccc2)CCS(=O)(=O)N1Cc1ccc(C(F)(F)F)cc1 (configuration not stated)	1	x	x	x	x	x
CS(=O)(=O)c1nsc2nc(=O)c(/C=C3\C=Nc4ccccc43)c(N)n12	44*	0	-3	39*	70*	31*	dCAG dye DR=8.2*
Cc1ccc([C@@H]2CC=C(C(=O)O)[C@H](c3ccc(Cl)cc3)N2S(=O)(=O)c2ccccc2C)cc1	73*	3	4	-2	70*	31*	dCAG dye DR=i
COC(=O)N1Cc2ccnnc2CC1c1ccccc1-c1ccccc1 (configuration not stated)	4	x	x	x	x	x
Cc1[nH]c2ccccc2c1/C=N/Nc1ccc([N+](=O)[O-])cc1	56*	5	11	25*	32	21*
CC(C)(C)OC(=O)N/N=C/c1c[nH]c2ccccc12	0	-3	-7	-42	x	x
Cc1csc(N2CCCC2c2nc3cc(Cl)c(N4CCCCC4)cc3n2CCOCCO)n1 (configuration not stated)	-2	2	-4	-2	x	x
O=S(=O)(Nc1nc(-c2ccccc2)cs1)c1cccc(C(F)(F)F)c1	78*	2	11	7	57*	22*
COc1ccc(N2CCN(c3nc4ccccc4nc3NS(=O)(=O)c3ccccc3)CC2)cc1	57*	14	-2	-1	62*	24*
Cc1snc(S(=O)(=O)/C(C#N)=N/Nc2ccc(C(F)(F)F)cc2)c1C#N	68*	1	18	24*	78*	35*
O=C(Cc1ccccc1)N1CCC(Oc2cccnc2)CC1	3	x	x	x	x	x
O=C(COc1ccccc1Cl)Nc1ccc(C(=O)O)cc1NC(=O)COc1ccccc1Cl	67*	-2	4	-2	53*	19*
COc1ccc(C(=O)Nc2ccc(NC(=O)C3CC3)cn2)cc1	0	1	-3	-1	x	x
N#C/C(N=Nc1ccccc1O)=N\Nc1ccccc1O	57*	-4	28	4	74*	29*
CN(Cc1ccccc1)C(=O)C1CCN(S(=O)(=O)c2ccc3nc4c(c(C(=O)O)c3c2)CCCC4)CC1	54*	15	-4	-4	54*	17*
CCCc1cc(=O)[nH]c(SCC(=O)Nc2ccc(C)c(S(=O)(=O)N3CCCCC3)c2)n1	42*	-1	-1	-5	37*	10*
N#C/C(=C\c1ccc(C(=O)O)cc1)c1ccccn1	0	1	-6	0	x	x
Cc1c(C(=O)NNC(=S)Nc2cccc(Cl)c2)nnn1-c1ccccc1	45*	3	-6	2	44*	14*
C[C@@H]1NC(=O)[C@H]2C[C@@]3(c4ccccc4)c4ccccc4N[C@H]3N2C1=O	6	x	x	x	x	x
CCc1nnc(NS(=O)(=O)c2ccc(N/C=C/C(=O)c3ccc(C)cc3)cc2)s1	50*	16	-5	-8	72*	34*	dCAG dye DR=9.6*
SMILES	rCAG RNA binder	NadD inh	FAS TE block	NR3A LBD binder	rCAG bind conf	dCAG dye counter	others
C#CCNC(=O)C[C@@H]1C(=O)N2CCCC3=C2[C@@]1(C(=O)OCC)CCC3	35*	x	x	x	0	-1
O=C(CSc1nnc(CCCOc2ccc(Cl)cc2Cl)o1)Nc1ccc(C(=O)O)cc1	42*	-4	-8	-12	28	5.0*
CCSc1nsc(NC(=O)Nc2cccc(OC)c2)n1	58*	-2	4	16*	20	16*
CC(=O)Nc1cc2c(cc1[N+](=O)[O-])-c1ccccc1C2=NO	5	3	-54	0	x	x
CCc1ccc([C@H]2C(C(=O)O)=C[C@@H](CC3CCCC3)N2S(=O)(=O)c2ccc(C)cc2)cc1	76*	12	15	-3	62*	26*
O=C(O)CSc1ncnc2c1oc1ccccc12	3	-16	-9	-1	x	x
COc1ccc(S[C@]2(C(=O)N(C)C)CC(=O)N(C(=O)CCc3ccccc3)[C@@H]2c2ccc(OC)cc2)cc1	13	x	x	x	x	x
COc1ccc(NS(=O)(=O)c2cccc(C(=O)NN=Cc3cc(Br)c(O)c(Br)c3)c2)cc1	39*	14	3	-6	43*	17*
CCOC(=O)N1CCN(C(=O)C[C@@H]2C(=O)N(Cc3ccc(OC)cc3)/C3=C/CCCCC[C@@]32C(=O)OCC)CC1	0	x	x	x	x	x
O=C(COC(=O)CCN1C(=O)/C(=C\C=C\c2ccccc2)SC1=S)Nc1cc(F)ccc1F	38*	35*	18	-2	28	14*
O=C(NNS(=O)(=O)c1ccc([N+](=O)[O-])cc1)c1ccccc1	0	-2	13	6	x	x
COc1cc(NC(=O)C2CCCN(S(=O)(=O)c3ccc(Br)s3)C2)cc(OC)c1 (configuration not stated)	13	x	x	x	x	x
CC(C)Sc1nsc2nc(=O)c(/C=C3\C=Nc4ccccc43)c(N)n12	44*	1	3	25*	79*	44*
CN1CCCN(C(=O)C2CCN(c3ncnc4c3sc3cccc(F)c34)CC2)CC1	8	x	x	x	x	x
CCOC(=O)Nc1sc2c(c1C#N)CCC(C)C2 (configuration not stated)	x	-8	6	0	x	x
O=C(CN1CCN(Cc2ccccc2)CC1)N/N=C\c1c2ccccc2cc2ccccc12	3	x	x	x	x	x
CCOC(=O)[C@]12CCCCC/C=C\1N(CCc1ccc(Cl)cc1)C(=O)[C@H]2CC(=O)N1CCC(c2ccccc2)CC1	9	x	x	x	x	x
CCOc1cccc(/C=C2\NC(=S)N(c3ccccc3)C2=O)c1O	38*	-6	-2	1	21	6.2*
N#Cc1c(N)n(CCCN2CCOCC2)c2nc3ccccc3nc12	-3	8	-6	-7	x	x
